The supplement of paper PMC10849652
Of roughly 7,900 targets only a part is listed; those with a hit were picked by preference. About 0.6% of all pairs of compound and target were hits. Values without a mark were called inactive.

Key:
Test in all cases: log2 fold change, soluble protein after heating vs DMSO (PISA); higher = thermal stabilisation; K562 cells, 10 uM, 30 min; active = over 0.2 and 3.5 SD of the protein, either way, in both replicates (recomputed)
[1] = compound: Cc1ccc(NC(=O)c2ccc(CN3CC[C@H](N(C)C)C3)c(C(F)(F)F)c2)cc1Nc1nccc(-c2cncnc2)n1 [bafetinib]
Outline: (§1)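 K562 cells at 2×10^6 cells/mL were given 10 μM compound for 30 min. Aliquots then went through 3 min of heating across 48°C-58°C, were pooled, and were extracted in PBS with 0.5% NP-40 at 4°C, and the supernatant after 21,000xg for 90 min was quantified by TMTpro 16plex LC-MS/MS with channel sums equalised. Thermal stability relative to control samples, from duplicates, is given as log2 fold change.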

[2] = compound: Cc1cccc(CC(=O)N2CCc3c2ccc(-c2cn(C)c4ncnc(N)c24)c3F)n1
Outline: as §1

[3] = compound: Cc1cn(-c2cc(NC(=O)c3ccc(C)c(Nc4nccc(-c5cccnc5)n4)c3)cc(C(F)(F)F)c2)cn1 [nilotinib]
Outline: as §1

[4] = compound: Cc1nc(Nc2n[nH]c3c2CN(C(=O)N[C@H](CN(C)C)c2ccccc2)C3(C)C)c2sccc2n1
Outline: as §1

[5] = compound: Cc1nc(Nc2ncc(C(=O)Nc3c(C)cccc3Cl)s2)cc(N2CCN(CCO)CC2)n1 [dasatinib]
Outline: as §1

[6] = compound: Cc1ncc(-c2ccnc(Nc3ccc(S(C)(=O)=O)cc3)n2)n1C(C)C
Outline: as §1

[7] = compound: Cn1cc(-c2ccc3c(c2)CCN3C(=O)Cc2cccc(C(F)(F)F)c2)c2c(N)ncnc21
Outline: as §1

[8] = compound: Cn1cc(-c2ccc3nnc(C(F)(F)c4ccc5ncccc5c4)n3n2)cn1
Outline: as §1

[9] = compound: Cn1cncc1[C@@](N)(c1ccc(Cl)cc1)c1ccc2c(c1)c(-c1cccc(Cl)c1)cc(=O)n2C [tipifarnib]
Outline: as §1

[10] = compound: FC(F)(F)c1ccc(/C=C/c2nc(COc3ccc(CCCCn4ccnn4)cc3)co2)cc1 [mubritinib]
Outline: as §1

[11] = compound: NC(=O)Nc1cc(-c2cccc(F)c2)sc1C(=O)N[C@H]1CCCNC1
Outline: as §1

[12] = compound: NC(=O)c1cnc(N[C@@H]2CCCC[C@@H]2N)nc1Nc1cccc(-n2nccn2)c1
Outline: as §1

[13] = compound: NC1(c2ccc(-c3nc4ccn5c(=O)[nH]nc5c4cc3-c3ccccc3)cc2)CCC1
Outline: as §1

[14] = compound: NCC(=O)Nc1ccc(-n2nc(C(F)(F)F)cc2-c2ccc3c(ccc4ccccc43)c2)cc1
Outline: as §1

[15] = compound: Nc1ccccc1NC(=O)c1ccc(CNC(=O)OCc2cccnc2)cc1 [entinostat]
Outline: as §1

[16] = compound: O=C(CCCCCCC(=O)Nc1ccccc1)NO [vorinostat]
Outline: as §1

[17] = compound: O=C(CCCCCCNC(=O)c1cnc(N(c2ccccc2)c2ccccc2Cl)nc1)NO [citarinostat]
Outline: as §1

[18] = compound: O=C(O)c1ccc2c(c1)nc(Nc1cccc(Cl)c1)c1ccncc12 [silmitasertib]
Outline: as §1

[19] = compound: O=C1NC(=O)C(c2cnc3ccccn23)=C1c1cn2c3c(cc(F)cc13)CN(C(=O)N1CCCCC1)CC2
Outline: as §1

[20] = compound: c1cc(OCCN2CCCCC2)cc(-c2n[nH]c3ccc(-c4nnc[nH]4)cc23)c1
Outline: as §1

Sequence of UniProt O43237 (O43237 whole entry, looked up): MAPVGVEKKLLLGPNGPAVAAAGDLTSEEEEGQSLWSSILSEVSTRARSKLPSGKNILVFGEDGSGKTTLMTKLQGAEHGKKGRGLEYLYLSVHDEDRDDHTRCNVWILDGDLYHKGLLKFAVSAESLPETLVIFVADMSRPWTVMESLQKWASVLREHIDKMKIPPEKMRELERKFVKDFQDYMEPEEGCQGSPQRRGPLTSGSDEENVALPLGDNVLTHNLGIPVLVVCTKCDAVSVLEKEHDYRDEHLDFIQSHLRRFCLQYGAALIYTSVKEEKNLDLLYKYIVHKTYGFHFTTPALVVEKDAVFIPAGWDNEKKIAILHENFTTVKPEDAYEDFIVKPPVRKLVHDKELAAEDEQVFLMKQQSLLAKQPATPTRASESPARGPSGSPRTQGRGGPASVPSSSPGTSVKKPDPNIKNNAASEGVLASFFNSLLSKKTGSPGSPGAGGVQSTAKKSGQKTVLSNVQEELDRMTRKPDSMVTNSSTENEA
Sequence of UniProt Q8N128 (Q8N128 whole entry, looked up): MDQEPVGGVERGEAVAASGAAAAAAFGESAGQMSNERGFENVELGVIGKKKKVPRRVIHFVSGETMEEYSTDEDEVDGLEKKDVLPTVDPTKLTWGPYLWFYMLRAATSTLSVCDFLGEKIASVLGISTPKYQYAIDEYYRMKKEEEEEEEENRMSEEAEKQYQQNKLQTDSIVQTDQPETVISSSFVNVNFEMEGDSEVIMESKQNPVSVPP
Sequence of UniProt O76075 (O76075 whole entry, looked up): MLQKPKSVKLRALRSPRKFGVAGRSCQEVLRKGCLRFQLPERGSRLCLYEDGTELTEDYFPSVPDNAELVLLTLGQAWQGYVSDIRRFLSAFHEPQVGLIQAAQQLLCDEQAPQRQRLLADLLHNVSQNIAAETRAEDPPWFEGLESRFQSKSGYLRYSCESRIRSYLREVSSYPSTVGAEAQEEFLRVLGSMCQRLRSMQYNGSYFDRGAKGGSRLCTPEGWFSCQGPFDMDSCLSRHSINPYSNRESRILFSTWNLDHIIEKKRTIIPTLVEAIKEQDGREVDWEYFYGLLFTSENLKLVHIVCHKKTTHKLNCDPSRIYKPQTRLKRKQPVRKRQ
Sequence of UniProt P41091 (P41091 whole entry, looked up): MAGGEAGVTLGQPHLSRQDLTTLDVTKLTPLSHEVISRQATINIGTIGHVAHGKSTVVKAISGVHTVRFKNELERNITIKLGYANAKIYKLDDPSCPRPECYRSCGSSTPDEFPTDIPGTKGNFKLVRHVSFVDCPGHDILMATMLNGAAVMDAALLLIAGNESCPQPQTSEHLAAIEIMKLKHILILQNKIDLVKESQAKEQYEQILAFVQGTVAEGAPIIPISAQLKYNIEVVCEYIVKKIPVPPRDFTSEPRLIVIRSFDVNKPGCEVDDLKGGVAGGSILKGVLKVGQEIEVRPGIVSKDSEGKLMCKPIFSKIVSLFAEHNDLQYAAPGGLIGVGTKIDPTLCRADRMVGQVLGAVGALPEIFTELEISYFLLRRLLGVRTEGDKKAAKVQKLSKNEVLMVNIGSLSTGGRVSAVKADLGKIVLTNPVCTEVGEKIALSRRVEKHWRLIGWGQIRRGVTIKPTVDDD
Sequence of UniProt Q9UBQ6 (Q9UBQ6 whole entry, looked up): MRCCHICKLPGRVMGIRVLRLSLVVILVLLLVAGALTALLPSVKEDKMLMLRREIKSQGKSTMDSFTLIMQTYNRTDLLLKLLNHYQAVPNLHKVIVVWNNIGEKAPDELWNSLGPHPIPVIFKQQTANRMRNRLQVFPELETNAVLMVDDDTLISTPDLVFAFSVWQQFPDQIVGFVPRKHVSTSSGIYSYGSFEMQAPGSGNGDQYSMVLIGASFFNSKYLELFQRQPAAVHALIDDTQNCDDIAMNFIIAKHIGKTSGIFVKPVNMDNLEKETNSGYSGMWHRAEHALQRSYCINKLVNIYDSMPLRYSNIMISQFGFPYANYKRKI
Sequence of UniProt Q9C073 (Q9C073 whole entry, looked up): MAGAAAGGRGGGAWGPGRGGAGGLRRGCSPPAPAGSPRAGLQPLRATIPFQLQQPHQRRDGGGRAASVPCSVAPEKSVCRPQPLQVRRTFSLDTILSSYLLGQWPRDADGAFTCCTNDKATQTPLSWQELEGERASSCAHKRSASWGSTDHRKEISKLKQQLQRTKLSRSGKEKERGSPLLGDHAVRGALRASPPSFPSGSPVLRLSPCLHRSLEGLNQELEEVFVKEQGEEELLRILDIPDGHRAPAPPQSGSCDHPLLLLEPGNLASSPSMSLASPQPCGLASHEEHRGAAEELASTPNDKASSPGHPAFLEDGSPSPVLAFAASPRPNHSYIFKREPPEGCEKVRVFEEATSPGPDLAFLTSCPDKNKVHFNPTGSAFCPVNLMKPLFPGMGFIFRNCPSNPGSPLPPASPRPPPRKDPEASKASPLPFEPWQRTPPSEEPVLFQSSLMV
Sequence of UniProt Q6UX04 (Q6UX04 whole entry, looked up): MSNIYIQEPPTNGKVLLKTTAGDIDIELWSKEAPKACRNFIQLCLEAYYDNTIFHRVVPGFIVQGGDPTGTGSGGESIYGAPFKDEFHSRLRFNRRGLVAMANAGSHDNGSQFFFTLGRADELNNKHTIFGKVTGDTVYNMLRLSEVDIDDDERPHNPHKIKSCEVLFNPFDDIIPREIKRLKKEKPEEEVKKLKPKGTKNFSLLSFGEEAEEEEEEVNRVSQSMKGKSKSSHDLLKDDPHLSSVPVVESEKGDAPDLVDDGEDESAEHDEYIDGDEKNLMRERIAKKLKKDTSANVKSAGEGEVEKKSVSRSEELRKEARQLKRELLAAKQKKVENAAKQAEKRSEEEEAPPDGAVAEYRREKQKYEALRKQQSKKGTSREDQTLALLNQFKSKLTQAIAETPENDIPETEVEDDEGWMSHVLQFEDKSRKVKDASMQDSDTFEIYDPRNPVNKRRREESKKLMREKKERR
Sequence of UniProt Q9NQI0 (Q9NQI0 whole entry, looked up): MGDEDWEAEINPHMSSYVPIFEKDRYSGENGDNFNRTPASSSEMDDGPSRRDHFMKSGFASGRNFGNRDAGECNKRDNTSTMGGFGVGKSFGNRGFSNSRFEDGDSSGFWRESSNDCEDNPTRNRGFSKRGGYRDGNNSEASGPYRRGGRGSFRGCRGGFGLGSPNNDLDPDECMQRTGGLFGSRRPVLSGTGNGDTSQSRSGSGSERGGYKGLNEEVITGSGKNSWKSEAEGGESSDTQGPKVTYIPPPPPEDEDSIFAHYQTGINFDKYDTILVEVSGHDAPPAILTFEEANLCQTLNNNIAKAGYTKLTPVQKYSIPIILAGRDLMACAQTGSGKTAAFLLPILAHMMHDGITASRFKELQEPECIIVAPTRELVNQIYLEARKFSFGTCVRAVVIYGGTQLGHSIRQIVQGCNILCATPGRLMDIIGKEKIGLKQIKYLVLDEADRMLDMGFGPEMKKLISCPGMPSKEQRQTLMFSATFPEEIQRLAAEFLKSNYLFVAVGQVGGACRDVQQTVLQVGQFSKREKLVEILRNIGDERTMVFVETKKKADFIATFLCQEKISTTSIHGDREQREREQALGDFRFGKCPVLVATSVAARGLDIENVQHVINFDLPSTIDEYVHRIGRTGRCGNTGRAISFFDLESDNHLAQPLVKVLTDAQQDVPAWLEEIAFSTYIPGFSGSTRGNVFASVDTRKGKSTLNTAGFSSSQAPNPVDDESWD
Sequence of UniProt P09622 (P09622 whole entry, looked up): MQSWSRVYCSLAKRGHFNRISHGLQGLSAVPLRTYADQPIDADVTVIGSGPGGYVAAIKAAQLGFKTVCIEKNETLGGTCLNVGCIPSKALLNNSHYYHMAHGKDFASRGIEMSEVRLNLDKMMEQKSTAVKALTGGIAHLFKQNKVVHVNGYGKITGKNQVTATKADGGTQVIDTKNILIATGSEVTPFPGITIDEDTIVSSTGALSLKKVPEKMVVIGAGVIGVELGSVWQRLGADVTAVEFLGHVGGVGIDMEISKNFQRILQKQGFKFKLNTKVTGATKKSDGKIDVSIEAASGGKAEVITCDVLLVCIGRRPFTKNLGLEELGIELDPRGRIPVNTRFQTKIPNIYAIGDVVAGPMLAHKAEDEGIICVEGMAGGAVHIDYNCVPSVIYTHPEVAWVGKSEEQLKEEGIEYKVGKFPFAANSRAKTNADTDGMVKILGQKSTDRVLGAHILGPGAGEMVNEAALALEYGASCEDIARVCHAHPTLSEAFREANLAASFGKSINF
Sequence of UniProt Q5W0V3 (Q5W0V3 whole entry, looked up): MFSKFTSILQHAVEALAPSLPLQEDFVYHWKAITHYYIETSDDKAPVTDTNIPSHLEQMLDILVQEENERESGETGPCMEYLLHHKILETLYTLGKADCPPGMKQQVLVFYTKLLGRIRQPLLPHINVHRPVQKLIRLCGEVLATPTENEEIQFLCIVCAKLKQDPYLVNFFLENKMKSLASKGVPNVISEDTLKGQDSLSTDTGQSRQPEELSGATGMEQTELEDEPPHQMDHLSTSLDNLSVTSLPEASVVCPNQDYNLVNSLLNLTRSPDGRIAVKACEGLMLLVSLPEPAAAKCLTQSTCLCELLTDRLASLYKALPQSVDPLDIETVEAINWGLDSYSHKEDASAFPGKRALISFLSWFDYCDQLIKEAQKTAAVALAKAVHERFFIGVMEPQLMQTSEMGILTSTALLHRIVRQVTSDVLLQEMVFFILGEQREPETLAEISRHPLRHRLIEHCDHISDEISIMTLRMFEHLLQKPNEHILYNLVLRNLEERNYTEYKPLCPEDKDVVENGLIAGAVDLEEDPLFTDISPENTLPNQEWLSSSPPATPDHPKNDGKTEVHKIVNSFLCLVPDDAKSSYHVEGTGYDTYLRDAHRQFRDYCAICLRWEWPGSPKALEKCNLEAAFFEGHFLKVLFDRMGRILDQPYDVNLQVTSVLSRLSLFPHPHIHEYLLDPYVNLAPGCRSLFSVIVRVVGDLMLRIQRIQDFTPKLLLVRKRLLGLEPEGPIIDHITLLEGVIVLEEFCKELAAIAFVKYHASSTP

Row | Target | log2 fold change [1] | log2 fold change [2] | log2 fold change [3] | log2 fold change [4] | log2 fold change [5] | log2 fold change [6] | log2 fold change [7] | log2 fold change [8] | log2 fold change [9] | log2 fold change [10] | log2 fold change [11] | log2 fold change [12] | log2 fold change [13] | log2 fold change [14] | log2 fold change [15] | log2 fold change [16] | log2 fold change [17] | log2 fold change [18] | log2 fold change [19] | log2 fold change [20]
1 | FAM177A1 isoform 2 (UniProt Q8N128) | -0.125 | -0.007 | -0.113 | 0.005 | -0.098 | -0.044 | 0.038 | -0.005 | -0.01 | 0.004 | 0.047 | -0.053 | -0.023 | -0.038 | 0.007 | 0.072 | 0.047 | 0.029 | -0.089 | 0.002
2 | FADS1, A0A0A0MR51 | -0.03 | 0.062 | 0.004 | -0.005 | 0.011 | -0.019 | 0.253 (active) | -0.045 | -0.021 | 0.028 | -0.041 | -0.036 | -0.074 | 0.036 | -0.002 | -0.105 | -0.029 | 0.014 | -0.15 | -0.029
3 | DLD (UniProt P09622) | -0.028 | -0.042 | 0.034 | -0.018 | -0.025 | -0.066 | -0.04 | 0.015 | -0.008 | -0.429 (active) | 0.003 | 0.007 | -0.088 | 0.033 | -0.013 | -0.02 | 0.011 | -0.042 | -0.004 | -0.093
4 | CWC27 (UniProt Q6UX04) | -0.147 | -0.059 | -0.058 | -0.094 | -0.087 | 0.132 | 0.056 | 0.022 | -0.146 | 0.109 | -0.062 | 0.016 | -0.142 | -0.103 | 0.113 | 0.062 | 0.089 | 0.062 | -0.092 | 0.026
5 | EXTL2 (UniProt Q9UBQ6) | -0.041 | 0.021 | -0.02 | 0.006 | -0.008 | -0.059 | -0.039 | -0.064 | 0.014 | 0.029 | -0.051 | -0.033 | -0.018 | 0.039 | -0.01 | 0.019 | -0.044 | -0.011 | 0.003 | -0.223
6 | DYNC1LI2 (UniProt O43237) | -0.041 | -0.004 | 0.109 | 0.015 | -0.068 | 0.125 | -0.184 | 0.052 | -0.01 | 0.024 | 0.093 | -0.021 | 0.206 | -0.075 | -0.026 | 0.075 | -0.101 | 0.214 | 0.158 | -0.108
7 | FAM160B1 (UniProt Q5W0V3) | -0.018 | 0.023 | -0.032 | -0.049 | -0.082 | -0.014 | -0.053 | -0.039 | 0.115 | 0.023 | 0.04 | -0.038 | -0.211 (active) | -0.043 | 0.026 | 0.139 | 0.069 | -0.026 | -0.064 | 0
8 | FAM117A (UniProt Q9C073) | -0.021 | 0.004 | -0.047 | -0.083 | -0.046 | -0.018 | 0.016 | 0.032 | 0.039 | 0.024 | -0.135 | 0 | -0.05 | -0.03 | 0.046 | -0.011 | 0.043 | -0.422 (active) | 0.038 | -0.251 (active)
9 | DBNL isoform 3 (UniProt Q9UJU6) | 0.048 | -0.007 | -0.05 | -0.071 | -0.098 | -0.013 | -0.003 | 0.057 | -0.096 | 0.032 | 0.021 | -0.022 | -0.109 | -0.061 | -0.003 | -0.01 | 0.063 | 0.058 | 0.012 | 0.007
10 | DFFB (UniProt O76075) | 0.042 | -0.032 | -0.047 | -0.156 | -0.057 | 0.056 | -0.053 | 0.002 | -0.072 | 0.019 | 0.028 | -0.064 | -0.037 | 0.069 | 0 | 0.016 | 0.057 | 0.087 | 0.048 | -0.08
11 | DDX4 (UniProt Q9NQI0) | 0.244 | -0.511 | -0.172 | -0.187 | 0.107 | -0.068 | -0.217 | 0.052 | 0.268 | -0.484 | -1.13 (active) | 0.01 | 0.297 | -0.35 | -0.405 | -0.253 | -0.146 | 0.171 | -0.273 | -0.194
12 | EIF2S3 (UniProt P41091) | 0.133 | -0.023 | -0.04 | 0.072 | 0.043 | 0.014 | -0.081 | -0.052 | 0.019 | -0.017 | 0.034 | 0.006 | 0.163 | 0.025 | -0.001 | 0 | -0.044 | -0.001 | 0.066 | -0.154
